Values joined by “and” are separate entries in the source; they are usually repeats but may differ in a detail not shown here. Identical values can stand only once. Active and inactive are the calls of the source. Rule for the calls: active = hit-call score of the fitted dose curve at least 0.9, where 1 is the maximum; inactive = score below 0.9.

Chain of Aryl hydrocarbon receptor (Homo sapiens) (P35869 whole entry, looked up): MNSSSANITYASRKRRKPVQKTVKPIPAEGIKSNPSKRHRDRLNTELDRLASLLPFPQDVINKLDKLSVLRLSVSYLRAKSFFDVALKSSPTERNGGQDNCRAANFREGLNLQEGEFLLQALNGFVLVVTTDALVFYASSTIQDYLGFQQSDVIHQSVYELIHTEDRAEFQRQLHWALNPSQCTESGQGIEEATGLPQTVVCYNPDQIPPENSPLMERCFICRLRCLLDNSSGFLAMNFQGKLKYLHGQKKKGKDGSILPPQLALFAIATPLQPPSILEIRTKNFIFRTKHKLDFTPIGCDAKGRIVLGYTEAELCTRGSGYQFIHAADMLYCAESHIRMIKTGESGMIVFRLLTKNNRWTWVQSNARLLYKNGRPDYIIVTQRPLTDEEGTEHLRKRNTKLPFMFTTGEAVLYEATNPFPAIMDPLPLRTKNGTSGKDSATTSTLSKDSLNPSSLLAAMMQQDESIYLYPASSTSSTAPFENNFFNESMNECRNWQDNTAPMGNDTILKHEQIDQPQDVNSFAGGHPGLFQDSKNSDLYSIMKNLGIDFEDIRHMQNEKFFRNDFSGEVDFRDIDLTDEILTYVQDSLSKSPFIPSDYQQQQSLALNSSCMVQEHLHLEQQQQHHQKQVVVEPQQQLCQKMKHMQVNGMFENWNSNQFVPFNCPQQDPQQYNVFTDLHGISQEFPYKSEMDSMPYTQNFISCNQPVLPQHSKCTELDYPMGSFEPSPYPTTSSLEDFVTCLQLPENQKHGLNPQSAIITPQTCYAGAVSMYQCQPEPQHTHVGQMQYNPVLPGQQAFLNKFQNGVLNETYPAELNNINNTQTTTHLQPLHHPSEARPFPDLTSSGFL

For this experiment, the target named is Aryl hydrocarbon receptor (Homo sapiens) (UniProt P35869). The experiment in a line: ATG_Ahr_CIS: Attagene CIS-FACTORIAL HepG2 Assay for human Aryl Hydrocarbon Receptor (Ahr) (AID 2282930). Particulars: HepG2 AhR cis-factorial reporter transcription; actives raise or lower the signal. As for the experimental part:
ATG_CIS is a cell-based, multiplexed-readout assay that uses HepG2, a human liver cell line, with measurements taken at 24 hours after chemical dosing in a 24-well plate.ATG_Ahr_CIS is one of 52 assay component(s) measured or calculated from the ATG_CIS assay. It is designed to make measurements of mRNA induction, a form of inducible reporter, as detected with fluorescence intensity signals by Reverse transcription polymerase chain reaction (RT-PCR) and Capillary electrophoresis technology.Data from the assay component ATG_Ahr_CIS was analyzed into 1 assay endpoint. This assay endpoint, ATG_Ahr_CIS, was analyzed with bidirectional fitting relative to DMSO as the negative control and baseline of activity. Using a type of inducible reporter, measures of mRNA for gain or loss-of-signal activity can be used to understand the reporter gene at the transcription factor-level as they relate to the gene AHR. Furthermore, this assay endpoint can be referred to as a primary readout, because this assay has produced multiple assay endpoints where this one serves a reporter gene function. To generalize the intended target to other relatable targets, this assay endpoint is annotated to the dna binding intended target family, where the subfamily is basic helix-loop-helix protein.
Human liver HepG2 cells are transiently transfected with multiple reporter transcription units (MRTUs) in 6-well plates using FuGene 6 reagent (Roche; 3 ml FuGene/1 mg DNA). The MRTU constructs are regulated by a cis-regulating element (promoter). […] A major difference between the CIS and TRANS system is that in CIS activities of endogenous TFs are measured, whereas the TRANS assay evaluates changes in activities of exogenous, chimeric NR-Gal4 proteins. […] At the end of 24 hour incubation, total RNA was isolated using TriZol reagent (Invitrogen). The isolated RNA is then reverse-transcribed using oligo(dT) primer and Mo-MLV reverse transcriptase (Invitrogen) with DNAse I (Ambion) treatment for 30 min. The one-tenth of the produced cDNA was amplified by PCR using Taq DNA polymerase (Invitrogen) and two reporter sequence-specific primers. The PCR products were fluorescently labeled by primer extension with 6-arboxyfluorescein (6-FAM) 5'-labeled reporter sequence-specific primer (2 min at 95 C, 20 s at 68 C and 10 min at 72 C) and these products were digested with 5U of HpaI (New England Biolabs) for 2h at 37 C. […] The raw capillary electrophoresis data was processed using Attagraph software (Attagene).
With `COP(=O)(CCC(=O)NCO)OC`, the outcome was inactive.
On the same count and under the same terms, the result for `NC(=O)C(F)(F)C(F)(F)F` reads “inactive”.
On the same count and under the same terms, the result for `CCOP(=S)(S)OCC` reads “inactive”; that for `Cc1cccc(N)c1`, “inactive”.
On the same count and under the same terms, in the case of `Oc1ccc(I)cc1` it was “inactive”.
Take `CCN(CC)c1ccccc1`: the molecule was called inactive.
On the same count and under the same terms, the result for `OCC(F)(F)OC(F)(F)C(F)(F)OC(F)(F)CO` reads “inactive”; that for `CC(O)C(F)(F)C(F)(F)F` (stereo not given), “inactive”.
Take `Cc1cc(C)c(C(=O)P(=O)(c2ccccc2)c2ccccc2)c(C)c1`: the outcome was inactive.
Same read-out and setting: the result for `O=C(O)C(F)(OC(F)(F)C(F)(F)C(F)(F)F)C(F)(F)F` (stereo not given) reads “inactive”; that for `O=C(O)C=CC(F)(C(F)(F)F)C(F)(F)F`, “inactive”.
For the molecule `COCCOCCO`, the molecule was classed as inactive.
Broadly, the AC50 is the midpoint of the concentration-response curve, whichever way the signal moves. Regarding `CCCCC(CC)COP(=O)(Oc1ccccc1)Oc1ccccc1` (stereo not given), the AC50 was 17.8 µM (active).
`COP(=O)(O)OC`: the molecule was classed as inactive.
On to `Nc1ccc([N+](=O)[O-])cc1Cl`, for which the molecule was classed as inactive.
Take `CC(C)Nc1ccc(Nc2ccccc2)cc1`: the outcome was inactive.
On the same count and under the same terms, the result for `CCOS(=O)(=O)OCC` reads “inactive”; that for `COC(N)=O`, “inactive”.
The same measure, in the same setting: the result for `O=[N+]([O-])c1ccc(Cl)c(Cl)c1` reads “inactive”; that for `Nc1ccc(Cl)cc1`, “inactive”.
In the case of `CCCCc1ccc(O)cc1`, the molecule was classed as inactive.
Consider `Oc1ccccc1Br`, for which the outcome was inactive.
Still for that read-out and setting: in the case of `CN(C)C(=O)Cl` it was “inactive”; in that of `c1cc2c3c(cccc3c1)CC2`, “inactive”; in that of `OCC(F)(F)OC(F)(F)C(F)(F)OC(F)(F)C(F)(F)OC(F)(F)CO`, “inactive”.
As for `Cn1[nH]nnc1=S`, the molecule was classed as inactive.
Consider `CC(C)(C)c1ccc(O)cc1`, for which the molecule was classed as inactive.
As for `c1ccc(OP(Oc2ccccc2)Oc2ccccc2)cc1`, the outcome was inactive.
As for `CCCCC(CC)COC(=O)c1c(Br)c(Br)c(Br)c(Br)c1C(=O)OCC(CC)CCCC` (stereo not given), the molecule was classed as inactive.
In the case of `Nc1ccc2ccccc2c1`, the AC50 was 7.38 µM (active).
Turning to `CCCCN(CCCC)N=O`, the outcome was inactive.
The same measure, in the same setting: in the case of `CCOP(=O)(O)C(N)=O` it was “inactive”; in that of `O=C(CBr)OCc1ccccc1`, “inactive”.
As to `C/C(=N\NC(=O)Nc1cc(F)cc(F)c1)c1ncccc1C(=O)O`, the half-maximal activity concentration (AC50) is 57.2 µM (active) and 46.1 µM (active).
On to `CC(C)(C)N(NC(=O)c1ccc(Cl)cc1)C(=O)c1ccccc1`, for which the molecule was classed as inactive.
For the molecule `ClC(Cl)c1ccccc1`, the molecule was classed as inactive.
The same measure, in the same setting: in the case of `CC(C)CBr` it was “inactive”; in that of `CCCCOCC1CO1` (stereo not given), “inactive”; in that of `CCCCN(CCCC)SN(C)C(=O)Oc1cccc2c1OC(C)(C)C2`, “inactive”.
`O=P1(N(CCCl)CCCl)NCCCO1` (stereo not given): the result was inactive.
